This is an account of results in PubChem BioAssay (EPA / NIEHS).

One may read the AC50 as the concentration at which the activity in the assay is half-maximal.

SMILES strings stand for the structures. Active and inactive are the calls of the source. The calls were made as follows: active = hit-call score of the fitted dose curve at least 0.9, where 1 is the maximum; inactive = score below 0.9.

Read-out in this assay: Keratin 19 (KRT19), KRT19 (gene 3880)
The assay is described as follows: LTEA_HepaRG_KRT19: Life Technologies and Expression Analysis (LTEA) Assay for Keratin 19 (KRT19) using HepaRG (AID 2283512). The conditions noted are these: mRNA level, 48 h; actives raise or lower the signal. As for the experimental part:
LTEA_HepaRG is a cell based, multiplexed-readout assay that uses HepaRG, a human liver cell line, with measurements taken at 48 hours after chemical dosing on a 96-well plate.LTEA_HepaRG_KRT19 is one of 102 assay component(s) measured in the LTEA HepaRG cell culture assay. It is a marker of Cell proliferation, survival, death.Data from the assay component LTEA_HepaRG_KRT19 was analyzed into 1 endpoint. This assay endpoint, LTEA_HepaRG_KRT19, was analyzed with bidirectional fitting relative to DMSO as the negative control and baseline of activity. Using a type of inducible reporter, measures of mRNA induction for gain or loss-of-signal activity can be used to understand regulation of transcription factor activity. To generalize the intended target to other relatable targets, this assay endpoint is annotated to the filaments intended target family, where the subfamily is keratin.
A total of 1060 chemcials from the ToxCast library were tested in eight-point concentration-response experiments. Cell culture and cytotoxicity assays were conducted at Thermo Fisher Scientific's Custom Services facility (Madison, WI). A single lot of human HepaRG cells (Thermo Fisher Scientific, Frederick, MD) was used for the cell culture experiments. 96-well format collagen type I coated plates of human HepaRG cells were prepared using established methods. Briefly, cryopreserved HepaRG cells were thawed, plated at a density of approximately 100,000 cells/well in HepaRG Thaw, Plate, and General Purpose media (HPRG770, Thermo Fisher Scientific), and incubated for 48 hours. 0.5% DMSO was selected as vehicle control to balance the requisite need of DMSO in HepaRG cultures to maintain differentiation (for example, baseline metabolism, proportions of hepatocytes vs. cholangiocytes), while enabling further hepatic receptor pathway activation (for example, PXR and CAR) in response to chemical exposure. 48 hours after plating, the culture medium was replaced with HepaRG Serum-Free Incudtion Media. Cells were exposed to each test chemical in duplicate and maintained in CO2 incubators for another 48 hours. Chemical plates were thawed to room temperature and 200x concentrations of treatment groups were prepared. 8-point conentration-reponse curves were made with the highest exposure at 100 uM, followed by half-log dilutions, all in 0.5% DMSO. Each test plate contained variouse controls, induction positive controls (1mM phenobarbital), cytotoxicity positive controls ([…] aflatoxin B1), vehicle controls (0.5% DMSO), and total lysis controls (0.5% DMSO). Cell morphology images were taken using an Essen IncuCyte FLR automated microscope, with six 96-well plates imaged in about 24 minutes. Images were captured and exported and JPEG files. Spent culture media was transfered to black-well plates for the LDH assay, and remaining media was sorted at -80 C for later use. Cells were treated with RLT buffer and frozen until shipped for gene expression analysis. Total RNA was isolated from the cell suspension in 75 uL of Buffer RLT (Qiagen, Germantown, MD 20874) by Quintiles/Expression Analysis (Durham, NC) using a custom isolation procedure. Total RNA from each plate well was transferred to a preamplification plate. Fluidigm's 96.96 Dynamic ArrayTM (Fluidigm, Amsterdam, the Netherlands) technology was used for gene expression analyses by quantitative reverse transcription polymerase chain reaction (qRT-PCR, performed by Quintiles/Expression Analysis, Durham, NC)89. Standard TaqManTM Assays (Applied Biosystems/ThermoFisher Scientific, Foster City, CA) were used to assess the expression of 93 genes selected based on their selectivity and sensitivity to important hepatic receptors known to be modulated by environmental chemicals; importance in human hepatocyte functionality; and hepatotoxicity. […]
`CCCCOC(=O)c1ccccc1`: the compound was called inactive.

For the compound `OC[C@H]1O[C@@](CO)(O[C@H]2O[C@H](CO)[C@@H](O)[C@H](O)[C@H]2O)[C@@H](O)[C@@H]1O`, the compound was classed as inactive.

For the compound `NC(=O)N(O)[C@@H]1COc2cc(OCc3ccccc3)ccc21`, the result was inactive.

Take `CC1(C)C(=O)N(Cl)C(=O)N1Cl`: the compound was classed as inactive.

Take `C=CN1CCCC1=O`: the outcome was inactive.

`COc1cc(C(C)C)c2c(c1)S(=O)(=O)N(COc1cc(=O)n3cccc(OCCN4CCCCC4)c3n1)C2=O`: the half-maximal activity concentration (AC50) was 12.5 µM (active).

On to `O=C(O)c1ccc2c(c1)nc(C(=O)NC1CCN(C3CC3)CC1)n2Cc1cc(-c2ccc(Cl)s2)on1`, for which the call was inactive.

In the case of `c1ccc(C(O[C@@H]2CCCN(CCc3ccc4c(c3)OCO4)C2)c2ccccc2)cc1`, the half-maximal activity concentration (AC50) was 40.3 µM (active).

On to `CCc1cccc(CC)c1N`, for which the outcome was inactive.

In the case of `CCCc1ccccc1`, the outcome was inactive.

Turning to `CC(C)C(=O)Nc1ccc([N+](=O)[O-])c(C(F)(F)F)c1`, the AC50 is 23.5 µM (active).

For `OCCNCCO`, the AC50 is 50 µM (active).

On to `CCCOc1ccc(S(=O)(=O)N2CCN(CC)CC2)cc1-c1nc2c(CC)n(Cc3ccccn3)nc2c(=O)[nH]1`, for which the compound was called inactive.

On to `CCn1nc(C)c2c1C(=O)NCC(c1ccc(O)cc1)=N2`, for which the AC50 was 1.84 µM (active).

As to `CCCCCCCCN(C)C`, the call was inactive.

For `COc1cc2c(c(OC)c1OC)-c1ccc(OC)c(=O)cc1[C@@H](NC(C)=O)CC2`, the call was inactive.

As to `Cn1cc[nH]c1=S`, the result was inactive.

On to `CCCC(CCC)C(=O)O`, for which the compound was classed as inactive.

On to `O=S1(=O)CCCO1`, for which the compound was classed as inactive.

As for `NNC(=O)c1ccncc1`, the call was inactive.

On to `NC(=O)NN=Cc1ccc([N+](=O)[O-])o1`, for which the result was inactive.

Consider `CC[C@H](C)C(=O)O[C@H]1C[C@H](O)C=C2C=C[C@H](C)[C@H](CC[C@@H](O)C[C@@H](O)CC(=O)O)[C@H]21`, for which the result was inactive.

For the compound `O=C(O)c1cccc(C[C@@H]2COc3ccc(OCc4nc5cc(F)ccc5s4)cc3[C@@H]2O)c1`, the result was inactive.

With `CCCCCCCCCCCCCCCCOS(=O)(=O)O`, the outcome was inactive.

In the case of `O=C(O)[C@H](O)[C@@H](O)C(=O)O`, the result was inactive.

Regarding `C[C@@H](Oc1ccc(CNC(=O)c2cccnc2Oc2ccc3c(c2)OCO3)c(F)c1)C(=O)O`, the compound was called inactive.

In the case of `CCCCCCCCCC`, the call was inactive.

Consider `Cc1ccc(S(=O)(=O)NC(=O)NN2CCCCCC2)cc1`, for which the compound was called inactive.

As to `Cc1nccn1-c1ccc(Sc2cccc(C3(C(N)=O)CCOCC3)c2)cc1`, the half-maximal activity concentration (AC50) is 6.52 µM (active).

Consider `CCCCCCCCCCCCCCO`, for which the outcome was inactive.

In the case of `O=C1CN(N=Cc2ccc([N+](=O)[O-])o2)C(=O)N1`, the AC50 was 88.7 µM (active).

In the case of `CCCCCCCC/C=C\CCCCCCCC(=O)OC[C@@H](O)[C@H]1OC[C@H](O)[C@H]1O`, the compound was classed as inactive.

On to `CCCCC(CC)C(=O)OCCOCCOCCOC(=O)C(CC)CCCC` (stereo not given), for which the compound was called inactive.

For `CCc1ccc(O)c(C(C)(C)C)c1`, the result was inactive.

`c1ccc2ncccc2c1`: the result was inactive.

For `C=CCc1cc(S(=O)(=O)c2ccc(O)c(CC=C)c2)ccc1O`, the half-maximal activity concentration (AC50) is 50 µM (active).

Turning to `CC(C)c1nnc2ccc(-c3ocnc3-c3cc(F)ccc3F)cn12`, the AC50 is 18.7 µM (active).

`CC(=O)c1ccccc1`: the call was inactive.

For `O=S(=O)(O)c1ccc(N=Nc2c(O)ccc3cc(S(=O)(=O)O)ccc23)cc1`, the result was inactive.

Turning to `OCc1ccccc1`, the result was inactive.
